Experimental data as given in publication PMC7819943, “Rice protein-binding microarrays: a tool to detect cis-acting elements near promoter regions in rice”.
In all, about 35,000 sequences were measured (“fluorescence intensity (a.u.)”: median about 10,000, highest 2% from about 52,000 on). The sample as a whole holds a higher share of the highest values than the screen did.

These sequences were tested against T1, OsWOX13 (Oryza sativa, UniProt Q5QMM3 1-267) (assay: protein-binding microarray (RPBM); PBS, 2% BSA, 51.3 ng/ul salmon testes DNA, 50 uM zinc acetate, 200 nM TF, 25 C, 1 h; high values mean tight binding). Conditions: protein: recombinant; tags: N-terminal polyhistidine and DsRed monomer fusion (pET32a); label: CyDye5-dUTP incorporated in the synthesized complementary strand; 3' TTTTT single-stranded linker to array surface; dsDNA, one strand shown.
T1 sequence: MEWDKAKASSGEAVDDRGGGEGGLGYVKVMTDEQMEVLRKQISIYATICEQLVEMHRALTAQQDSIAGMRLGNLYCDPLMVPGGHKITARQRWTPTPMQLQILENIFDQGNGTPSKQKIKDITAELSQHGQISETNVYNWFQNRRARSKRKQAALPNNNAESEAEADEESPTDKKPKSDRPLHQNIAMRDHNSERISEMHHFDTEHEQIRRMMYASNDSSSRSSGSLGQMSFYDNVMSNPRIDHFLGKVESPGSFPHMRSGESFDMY
Summary of the method: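 Binding signal is reported as fluorescence intensity per feature (arbitrary units) from an Axon 4000B scanner. Incubation used 200 nM of each Ni–NTA-purified, N-terminally polyhistidine- and DsRed-fused transcription factor from E. coli BL21-CodonPlus on a double-stranded custom Agilent array for 1 h at 25 °C, with 50 µM zinc acetate in the buffer, followed by washing.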

Sequence | binding signal
TTTGATTTATATGCCATTGCCTTTGCTGAACAGAAAAGCTCGGAGTCACCTAGTGCAG | 37600 fluorescence intensity (a.u.)
AATGTAATGTAACAAATTTGTCTAAAAGGATTGAACTTGGCGGAGTCACCTAGTGCAG | 12400 fluorescence intensity (a.u.)
GAGAGACGGTTTAATCAAGGAGCAGTTGATGGGAGAGGCGCGGAGTCACCTAGTGCAG | 4550 fluorescence intensity (a.u.)
TGAGCTATTAGATTGGTTATAGATGAATTGAAGTTAGTAGCGGAGTCACCTAGTGCAG | 14100 fluorescence intensity (a.u.)
ATGTGATTGATTCTGCTGGTGGATTCTCTCTTCGGTTTGCCGGAGTCACCTAGTGCAG | 62800 fluorescence intensity (a.u.)
GCCTAAGATAATTGATAAGAGTGCTTAAAGTGTACAACCGCGGAGTCACCTAGTGCAG | 37500 fluorescence intensity (a.u.)
ACTAGCTAAATTATACCATGTTAACTTATACTATATTAGTCGGAGTCACCTAGTGCAG | 9700 fluorescence intensity (a.u.)
ATTCTCGATTTAACACTAATCATCATTATCCTAATAACCACGGAGTCACCTAGTGCAG | 6320 fluorescence intensity (a.u.)
TCGACTTCTGATTGATGTCAGTAATGGTGTACCAGTGCTGCGGAGTCACCTAGTGCAG | 41200 fluorescence intensity (a.u.)
TAAATTTAAACGGTAAATTAAGGAGAGGGAGGTCATTCTTCGGAGTCACCTAGTGCAG | 6560 fluorescence intensity (a.u.)
ACATATCTTAAGATTGATGAAGTCACCACGAACGCCTCGCCGGAGTCACCTAGTGCAG | 11700 fluorescence intensity (a.u.)
ATTGATTATGCCATGATTGGATCTTGGCACAGTGCTCTGCCGGAGTCACCTAGTGCAG | 60300 fluorescence intensity (a.u.)
TAATGCTTAATTAATCTCAATATAATCGCGTGCTTTGTTTCGGAGTCACCTAGTGCAG | 7810 fluorescence intensity (a.u.)
ATATGATATTTGTCCATCTTAATTGCTTATAAGCTGTATACGGAGTCACCTAGTGCAG | 5090 fluorescence intensity (a.u.)
GGATAAAATTTAAATTGTACCAGTTTACGACGAATTACATCGGAGTCACCTAGTGCAG | 8600 fluorescence intensity (a.u.)
TTGGCGATTGATTGGGGAAAGGAAACTTTGCTAGGTCAATCGGAGTCACCTAGTGCAG | 53500 fluorescence intensity (a.u.)
TTATGTAATTATTATTTATTTTATTGTGACTTAATTTATCCGGAGTCACCTAGTGCAG | 15500 fluorescence intensity (a.u.)
TATCTCTAATTTAGTTAATTTAACTTGTTGATCGATCGCTCGGAGTCACCTAGTGCAG | 21700 fluorescence intensity (a.u.)
TCATAATTGGATGGCATTGTACTGTGATTTGTTTGTGTTGCGGAGTCACCTAGTGCAG | 49200 fluorescence intensity (a.u.)
GTCCTATTTGACGCTTTGATTAGACAACGCTTTGTCAATTCGGAGTCACCTAGTGCAG | 12900 fluorescence intensity (a.u.)
ATGACTATTTTCACCTATAATTATAAGTTATGGAACAATACGGAGTCACCTAGTGCAG | 4820 fluorescence intensity (a.u.)
GAAGATGATGATGATTTAGCATGCAAATGAGCAGTTGACACGGAGTCACCTAGTGCAG | 13800 fluorescence intensity (a.u.)
TTGTATAAATTGCTATTAGATTGGCTATATATGAATTAGACGGAGTCACCTAGTGCAG | 37500 fluorescence intensity (a.u.)
TACAACAAATCAATAATACTCAATTTCCATGTAGTTTGATCGGAGTCACCTAGTGCAG | 7890 fluorescence intensity (a.u.)

Sequence | binding signal
TTATCGAACATACTAATTGACTCTCAGGGAGTCAAGGATCCGGAGTCACCTAGTGCAG | 7680 fluorescence intensity (a.u.)
GAAGATTGAGCTCTGCAGCAACAACCCAAACACACAAAGCCGGAGTCACCTAGTGCAG | 3290 fluorescence intensity (a.u.)
AAAAGCACATGATTATATCTCATTTTATGGTCTTAGAGCACGGAGTCACCTAGTGCAG | 3350 fluorescence intensity (a.u.)
CGCGTGTGGTGATTGGCTGGCTCTTTGCCTCATCATGGGCCGGAGTCACCTAGTGCAG | 34100 fluorescence intensity (a.u.)
CTAGATTTATAATTAAATAAATTATTATAATATATAACTCCGGAGTCACCTAGTGCAG | 42700 fluorescence intensity (a.u.)
GAGCCTAATTAATTCGTGATTAGCCTAATGACGGATTAATCGGAGTCACCTAGTGCAG | 57400 fluorescence intensity (a.u.)
ATTTTGACTGATGTGACGTTTGCGTGGCTGGTTTGATTAGCGGAGTCACCTAGTGCAG | 28900 fluorescence intensity (a.u.)
TCGCTTAATTAATTTGGATTTGGATGCGGATCCCTCGCCTCGGAGTCACCTAGTGCAG | 56000 fluorescence intensity (a.u.)
ATGTACTTAATTCAATTTGTCAAAAGAATTATGTATCCCTCGGAGTCACCTAGTGCAG | 3990 fluorescence intensity (a.u.)
CTAATGAGCCTAATTAATCCATGATTAGCCTATGTGATGCCGGAGTCACCTAGTGCAG | 43000 fluorescence intensity (a.u.)
GCCTGATTAATTGATTAATTCTCCAGCTGCATCACATTGACGGAGTCACCTAGTGCAG | 63700 fluorescence intensity (a.u.)
GCACAATCATGCTACTAATTACCCTTTTCAACCTATAAATCGGAGTCACCTAGTGCAG | 11200 fluorescence intensity (a.u.)
TTTAATTGGTTAAATGAACTATGTAATGTTATAATTATATCGGAGTCACCTAGTGCAG | 33200 fluorescence intensity (a.u.)
TATATATATATAATTATGCATCCTGGTTAGCAATTAATGTCGGAGTCACCTAGTGCAG | 3400 fluorescence intensity (a.u.)
AAGTTGATTACTTAAACTGATTGACAGGGAGGCGGTTGAACGGAGTCACCTAGTGCAG | 56600 fluorescence intensity (a.u.)
TTTTCCATCACATTAACCTGTCATACACACAAAACTTTTCCGGAGTCACCTAGTGCAG | 4820 fluorescence intensity (a.u.)
GGTTTAAATTTTAAAAGTTTGATCAAATATTATCCTAAACCGGAGTCACCTAGTGCAG | 4900 fluorescence intensity (a.u.)
TGTGTTAAACTATATAATTTTCTCTAAAACATAATGGTACCGGAGTCACCTAGTGCAG | 3720 fluorescence intensity (a.u.)
TTTGATTTGTTAATCCAGCTAGTCGTGGGGAATAGTGAAGCGGAGTCACCTAGTGCAG | 42700 fluorescence intensity (a.u.)
AATTAATTAATTAGCAATGCAGCATCGTCGATCATTGACCCGGAGTCACCTAGTGCAG | 62500 fluorescence intensity (a.u.)
ACTAATTGACTACTCCCTGAATTTAAAGTTGATGGTCAGTCGGAGTCACCTAGTGCAG | 61100 fluorescence intensity (a.u.)
TCTGATTGACGGTGTTTGCAAGCAGAGTTCCTCTTCTTGGCGGAGTCACCTAGTGCAG | 61500 fluorescence intensity (a.u.)
TTGCTAATGACGGATTAATTAGGCTTAATAAATTCGTCTCCGGAGTCACCTAGTGCAG | 33900 fluorescence intensity (a.u.)
